# ± gives the standard deviation of the averaged measurements. Over roughly 25,000 sequences, “ln(normalized median fluorescence intensity)” has its median near 8.9; the highest 2% begin near 10. Shown is part of a subset that was picked to be rich in the highest values.
# Test system: PfAP2-LT AP2 domain (GST-tagged)
# Experiment: gcPBM binding intensity (ln(normalized median fluorescence intensity)); higher = stronger DNA binding
# Outline: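 After 1 h on an Agilent 4 × 180k array of primer-extended double-stranded 36-bp intergenic genomic probes and negative controls, bound GST-tagged P. falciparum DNA-binding domains were detected with Alexa488 anti-GST antibody and scanned at 488 nm. The domains had been expressed in E. coli, and binding took place in 1× PBS with 1% milk, 0.2 mg/ml BSA, 0.5% salmon testes DNA and 0.03% Triton X-100. Binding intensity is the highest Masliner-normalised natural-log median intensity across replicate spots of either probe orientation.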
row,Sequence,gcPBM binding intensity (ln)
1,AAAACACCCAAACACACACACACATATATATATATA [CACACA_site9119],10.2 ± 0.35
2,TCATTTCAATACACAAGTACGTATATGGTTATATTG [XGTACX_site6021],8.82 ± 0.4
3,TAAATTTTTATTTGTAGTACTATATATATATATATA [XGTACX_site1026],8.9 ± 0.12
4,AAAAAAAACGCACATACACACACACCCATATATATA [CACACA_site9118],10.13 ± 0.028
5,CAATCAAAGAAACACACACACACCTAAACATAAAAG [CACACA_site2756],10.2 ± 0.33
6,TATATATGTTCAATATGTACATATATATAAGTGTAT [XGTACX_site5157],8.79 ± 0.41
7,TTGTTTCAAAATTAAACACACACAAAAAAAAAAAAA [CACACA_site8856],8.86 ± 0.52
8,TACTTCATTCATTTTACACACATATAAACCCTTTTA [CACACA_site3229],9.15 ± 0.47
9,TGAACCAGATTTAGAAGTACTAAATATTACATACAT [XGTACX_site2437],8.7 ± 0.47
10,AAAAAAAAAAGACACACACACACACGCATATACATA [CACACA_site7289],10.18 ± 0.05
11,AAGATAATTACGCACACACACACACGCCCACAACTA [CACACA_site7255],10.4 ± 0.12
12,ATAAAATTATATACTCGTACACAAAAAAAAAAAATA [XGTACX_site6035],8.77 ± 0.47
13,TAGTGTGCCAAATTAGCACACACATATATACATGAA [CACACA_site8910],9.6 ± 0.36
14,ACTCTCTTATATTAAACACACATATATATATGTATA [CACACA_site2703],8.99 ± 0.42
15,AAAAAAAACATACATACACACACATAAATATATATA [CACACA_site8864],9.72 ± 0.23
16,GATAAAATAGGACCATATTCTTTAAAACGATAAAAT [XGTACX_negctrl_site405],8.73 ± 0.51
17,AAAAAAAAAAAAAACATACACACAAATATATACATA [CACACA_site4010],9.05 ± 0.45
18,ATATTATTTTAAAGTACACACATATATTAATATATA [CACACA_site2315],8.76 ± 0.38
19,AAAAAAATAAAAAATATATAAATAATTAATACATGT [GTGCAC_negctrl_site633],8.62 ± 0.59
20,ATCAAAAGAAAACACACACACATACATATATATATA [CACACA_site3795],10.1 ± 0.3
21,ATCAAGCACGGACACACACACACACCCAGACCCCCA [CACACA_site4360],10.19 ± 0.099
22,ATAGCTTTTATTTAAAGTACAAAAAGGATGTTGAAA [XGTACX_site3810],8.46 ± 0.44
23,AAAATCACAAGACACACACACACAAAAAAAAAAAAA [CACACA_site6791],9.94 ± 0.58

row,Sequence,gcPBM binding intensity (ln)
1,TATAAGCAAAAACACACACACATATATATATATATA [CACACA_site3804],10.2 ± 0.23
2,AGTATACATATATATACACACATATATATATATATA [CACACA_site300],9.83 ± 0.34
3,TTCAAAATAAAAAATTCACACACATATATATATATA [CACACA_site8653],9.44 ± 0.17
4,AAACTTGACGAACACACACACACATATATAAAAAAA [CACACA_site6494],10.1 ± 0.4
5,TATTAATACGGACACACACACACACTAGATAAAATA [CACACA_site4295],10.1 ± 0.11
6,TTTTATTTATCATACACACACAGAAAAAAAAAAAAA [CACACA_site158],8.89 ± 0.32
7,CTTTATATATATTGCGTGCACATTTTTTTTTTTTTT,8.99 ± 0.53
8,ATATATATATGTGGATGTACATATATCTCTTATTAT [XGTACX_site1748],9.05 ± 0.42
9,TACACGCAGAAACACACACACACACCCATATATATA [CACACA_site637],10.1 ± 0.28
10,ATTATCTTATGTTATTTATTTGTCCCACATTTGTTA [TGCATGCA_negctrl_site402],8.91 ± 0.46
11,AAAAAAAAAATATACACACACATATAAATATAAATA [CACACA_site7574],9.34 ± 0.42
12,TAAAACATAAGAGACACACACACATATATATATATA [CACACA_site3643],10.1 ± 0.16
13,AAAAAAAAAAAACACACACACACAAATATATAAAAA [CACACA_site1171],9.77 ± 0.31
14,AATAAAGGAGCCTATGAACACACACCGGTACATATA [CACACA_site9352],9.33 ± 0.51
15,AAAAAAATTAATATGTCAGCACATATATACATACAT [GTGCAC_negctrl_site110],8.88 ± 0.41
16,ACGTTACATACATATACACACACATATATATATATA [CACACA_site8203],9.93 ± 0.16
17,GGACAACAAACAAACACACACAAAAAAAAAATAAAA [CACACA_site3791],9.6 ± 0.71
18,TTATATAAAGAATGTACACACAGAAATGCACCCACA [CACACA_site2282],9.39 ± 0.2
19,TAAATTAAAAGACACACACACAAAAAAAAAAAAAAA [CACACA_site7131],9.4 ± 0.44
20,GGAGCACCCAGACACACACACACATATATATATATA [CACACA_site336],10.4 ± 0.19
21,CGATTTTTTAAGTTTGTGCACTTAAAAACTATAACA,8.53 ± 0.47
22,ATAATTTGGAAACACACACACACACCCACATATATA [CACACA_site2286],10.28 ± 0.064
23,TACACAAGAAAATTCACACACACACCCATATATATA [CACACA_site3879],10.12 ± 0.092

row,Sequence,gcPBM binding intensity (ln)
1,ATGTAATGAAACATTGCACACATATAATAATATAAT [CACACA_site8402],9.31 ± 0.35
2,TTTGAACATTTTGCAAGTACAAAAAAATAATATATC [XGTACX_site8079],8.65 ± 0.42
3,ATATATATATATATATGTACATATACACATGTGTGC [XGTACX_site168],10.14 ± 0.099
4,AGCACCCACCAACACACACACACACCCACCCACCGA [CACACA_site368],10.22 ± 0.028
5,CACATACACATACACATACACACGCATAGAAACATA [CACACA_site2136],9.71 ± 0.28
6,ATTTTTTTTATTCAATGTACTTTTTTTTATATATAT [XGTACX_site4978],8.8 ± 0.45
7,TATTAATTATATTTATGTACATAATCATATTATTAT [XGTACX_site7938],8.94 ± 0.44
8,AGAAAAAAAAAAAAAAAACACACGGTACATTCAAAG [CACACA_site2],8.84 ± 0.43
9,ATAATTAACAAATACACACACACACCCCCACAAAAA [CACACA_site518],10.5 ± 0.26
10,TATACACATAGACACACACACATACACGCACATACA [CACACA_site6908],9.99 ± 0.17
11,AAAAAAAAAAAAAATACACACACACCGATATATATA [CACACA_site8142],9.775 ± 0.092
12,ATAATATGAAATATAACACACATATATAAAAACATT [CACACA_site866],9.11 ± 0.33
13,CCTTTCACATATAATACATGCATTATTATATATGAA [TGCATGCA_site287],8.7 ± 0.23
14,TTTTTTCTTTTATGTGAAATGTAATATTGTTATATA [GTGCAC_negctrl_site715],8.51 ± 0.52
15,TATGCACGCGAACACACACACACAACTAAAAAATAA [CACACA_site7251],9.79 ± 0.37
16,ATACTAAAGAAACACACACACATATATATATAGAAT [CACACA_site100],9.94 ± 0.28
17,AATATATATATATATATTTTTGTTAGAATATGGAAT [GTGCAC_negctrl_site434],8.65 ± 0.32
18,ATATATATATATATATGTACATATTTTATAACTGTA [XGTACX_site5395],9.72 ± 0.35
19,CACCCATAAATATACACACGCACAACACAAAATAAA [CACACA_site2903],9.63 ± 0.41
20,AAAAAAACATAAAATACACACAACCTTAAGAATGTA [CACACA_site3293],9.12 ± 0.38
21,AAAAGATAAAATTATGCACACATACGAATAATTTTA [CACACA_site8497],8.92 ± 0.48
22,ATTATGCACAGACACACACACACACTACTAAAAAAT [CACACA_site7252],10.2 ± 0.28
23,ATTGTTTTGTAATATGAAAAAATTGTGTAATGTGTC [CACACA_negctrl_site1510],8.72 ± 0.4

row,Sequence,gcPBM binding intensity (ln)
1,AGCACACCCACAAAAACACACACAAAGGTGTTCTTA [CACACA_site8355],9.39 ± 0.42
2,TAATATAATCTGAGTGCACACAAATAAATAAACATA [CACACA_site8032],9.16 ± 0.44
3,AAAACATACATATATACACACATATATATATATATA [CACACA_site1852],9.97 ± 0.53
4,CATATACATACACATACACACATACACCCATACACA [CACACA_site8514],9.68 ± 0.29
5,TATATATATATATAATGTACAAACTCCTTTATATAT [XGTACX_site4545],9.05 ± 0.2
6,TTTTCAATTAATAATACACACATGTATATATCATTA [CACACA_site7539],8.81 ± 0.43
7,CATATGTATATGACTACACACAAGGGTGTACATATA [CACACA_site1164],9.2 ± 0.38
8,TACATAAATTAAAACACACACACACTAATAAAAAAA [CACACA_site8712],9.85 ± 0.18
9,GTATAATATGAACACACACACACACGCAAAAAAAAA [CACACA_site7036],10.19 ± 0.064
10,AAAGAAAAAAAAAAAACACACAAAAAAAATCAAAAT [CACACA_site2871],9.04 ± 0.57
11,CCTTTAAGCAAAAACACACACACATATATATATATA [CACACA_site348],9.945 ± 0.035
12,TTATAAATAAAAAATACACACATATATATATATATA [CACACA_site207],9.64 ± 0.2
13,CACCCCCACAGACACACACACACACCCATATATATA [CACACA_site364],10.45 ± 0.042
14,TATAAATATACACCCACACACATATATAAATAAATA [CACACA_site7717],9.65 ± 0.16
15,TAGATACATACACGCACACACATATATAAATAAATA [CACACA_site6157],9.68 ± 0.35
16,TATAAAATAAATAACAAAAAAAATAAAATAAAAATA [TGCATGCA_negctrl_site297],8.6 ± 0.7
17,TTTATTTCCTTTTTGTGTACATATATATGTAATTCA [XGTACX_site1718],8.78 ± 0.53
18,CACACAAAGGAATATACACACATATTTATATTTATA [CACACA_site7841],9.21 ± 0.44
19,GATACCTATAGACACACACACATACCTATATACATA [CACACA_site7586],9.66 ± 0.47
20,TATATATATATATTATGTACTCATTTATTATCTTTT [XGTACX_site8051],9.04 ± 0.43
21,CGCGCACCCAGACACACACACACACCCATATATATA [CACACA_site2203],9.96 ± 0.25
22,AAAAAAAAAAAAAAGAGTACATTTATTTATATATCT [XGTACX_site2381],8.46 ± 0.33
23,AACACGCGCAGACACACACACACACGCACATATATA [CACACA_site7104],10.3 ± 0.28
